From the supplement of paper PMC6089552
About 300 (9.4%) of roughly 3,200 compounds showed activity. Many of the other results were omitted from the sample, so actives are more common in it than they were.

System: A673/TR/shEF
Assay: cell viability (LOESS-normalised, relative to median of negative controls) (log2 ratio); higher = more viable cells (less compound effect), active = hit call of the paper (over 3 MAD below the median)
Conditions: treatment time: 72 h
In short: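 Doxycycline, present or absent from 24 h before compounds, was used to induce EWS-FLI1 shRNA knockdown in A673/TR/shEF Ewing sarcoma cells at 1,500 per well in 384-well plates. Cells then received library compounds at two or more concentrations, or DMSO controls, for three days. Viability was measured by CellTiter-Glo luminescence on an Envision reader, and per-plate LOESS correction, division by the negative-control median and log2 transformation followed.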

[1] = 0.25 µM, library screen: screen1, EWS-FLI1 expression: high (no doxycycline)
[2] = 0.25 µM, library screen: screen1, EWS-FLI1 expression: low (doxycycline-induced shRNA knockdown)
[3] = 0.25 µM, library screen: screen2, EWS-FLI1 expression: high (no doxycycline)
[4] = 0.25 µM, library screen: screen2, EWS-FLI1 expression: low (doxycycline-induced shRNA knockdown)
[5] = 2.5 µM, library screen: screen1, EWS-FLI1 expression: high (no doxycycline)
[6] = 2.5 µM, library screen: screen1, EWS-FLI1 expression: low (doxycycline-induced shRNA knockdown)
[7] = 2.5 µM, library screen: screen2, EWS-FLI1 expression: high (no doxycycline)
[8] = 2.5 µM, library screen: screen2, EWS-FLI1 expression: low (doxycycline-induced shRNA knockdown)
[9] = 0.103 µM, library screen: screen3, EWS-FLI1 expression: high (no doxycycline)
[10] = 0.103 µM, library screen: screen3, EWS-FLI1 expression: low (doxycycline-induced shRNA knockdown)
[11] = 0.308 µM, library screen: screen3, EWS-FLI1 expression: high (no doxycycline)
[12] = 0.308 µM, library screen: screen3, EWS-FLI1 expression: low (doxycycline-induced shRNA knockdown)
[13] = 0.926 µM, library screen: screen3, EWS-FLI1 expression: high (no doxycycline)
[14] = 0.926 µM, library screen: screen3, EWS-FLI1 expression: low (doxycycline-induced shRNA knockdown)
[15] = 2.8 µM, library screen: screen3, EWS-FLI1 expression: high (no doxycycline)
[16] = 2.8 µM, library screen: screen3, EWS-FLI1 expression: low (doxycycline-induced shRNA knockdown)
[17] = 8.3 µM, library screen: screen3, EWS-FLI1 expression: high (no doxycycline)
[18] = 8.3 µM, library screen: screen3, EWS-FLI1 expression: low (doxycycline-induced shRNA knockdown)
[19] = 25 µM, library screen: screen3, EWS-FLI1 expression: high (no doxycycline)
[20] = 25 µM, library screen: screen3, EWS-FLI1 expression: low (doxycycline-induced shRNA knockdown)

Measured: cell viability (log2)

Nc1ncn([C@@H]2O[C@H](CO)[C@@H](O)[C@H]2O)c(=O)n1
active: 25 µM, library screen: screen2, EWS-FLI1 expression: high (no doxycycline) -0.117
inactive: 0.025 µM, library screen: screen2, EWS-FLI1 expression: high (no doxycycline) 0.00187 | 0.025 µM, library screen: screen2, EWS-FLI1 expression: low (doxycycline-induced shRNA knockdown) 0.0749 | [1] 0.0677 | [2] 0.0883 | [3] 0.0549 | [4] 0.0892 | [5] 0.046 | [6] 0.161 | [7] 0.0659 | [8] 0.0803 | 25 µM, library screen: screen2, EWS-FLI1 expression: low (doxycycline-induced shRNA knockdown) -0.00278

Nc1ccn([C@@H]2O[C@H](CO)[C@@H](O)C2(F)F)c(=O)n1
active: [9] -1.19 | [10] -0.155 | [11] -1.43 | [12] -0.392 | [13] -1.81 | [14] -0.473 | [15] -1.98 | [16] -0.588 | [17] -2.08 | [18] -0.562 | [19] -2.16 | [20] -0.572

NC(=O)c1ncn([C@@H]2O[C@H](CO)[C@@H](O)[C@H]2O)c1N
inactive: [9] 0.135 | [10] 0.0617 | [11] 0.0707 | [12] 0.0876 | [13] 0.088 | [14] 0.0588 | [15] 0.1 | [16] 0.0775 | [17] 0.0463 | [18] 0.126 | [19] 0.13 | [20] 0.087

C[N+](C)(C)CCOP(=O)([O-])OP(=O)(O)OC[C@H]1O[C@@H](n2ccc(N)nc2=O)[C@H](O)[C@@H]1O
inactive: [3] 0.0983 | [4] 0.0319 | [7] 0.095 | [8] 0.0926

NC(=O)c1ncn([C@@H]2O[C@H](CO)[C@@H](O)[C@H]2O)c1O
inactive: [1] 0.115 | [2] 0.116 | [3] 0.21 | [4] 0.141 | [5] 0.0737 | [6] 0.176 | [7] 0.0545 | [8] 0.0404

Nc1ccn([C@H]2CC[C@@H](CO)O2)c(=O)n1
inactive: [9] 0.122 | [10] 0.0536 | [3] 0.188 | [4] 0.111 | [11] 0.116 | [12] 0.0808 | [13] 0.123 | [14] 0.139 | [7] 0.0418 | [8] 0.107 | [15] 0.148 | [16] 0.0816 | [17] 0.0629 | [18] 0.0663 | [19] 0.132 | [20] 0.176

NC(=O)c1ncn([C@@H]2O[C@H](CO)[C@@H](O)[C@H]2O)n1
inactive: [9] 0.0479 | [10] -0.00301 | [1] 0.0242 | [2] -0.0375 | [3] 0.0942 | [4] 0.138 | [11] 0.00539 | [12] 0.013 | [13] 0.012 | [14] 0.0638 | [5] 0.0898 | [6] -0.0568 | [7] 0.148 | [8] 0.053 | [15] -0.0142 | [16] -0.0276 | [17] 0.0371 | [18] 0.0291 | [19] 0.13 | [20] 0.0392

N=c1ccn2c(n1)O[C@H]1[C@H](O)[C@@H](CO)O[C@H]12
inactive: [2] 0.0178 | [4] 0.0732 | [8] 0.0215
active: [1] -0.254 | [3] -0.122 | [5] -1.03 | [6] -0.19 | [7] -0.641
